Experimental findings from PubChem BioAssay (Tox21) are described below.

SMILES strings stand for the structures. “And” between values parts separate entries of the source, which are not always exact repeats. Equal values may be shown once. Results filed as inconclusive are left out. The source holds several records for some structures; these can differ, active in one and inactive in another. The source made the active and inactive calls. Unless noted, calls follow the shape of the dose curve; as a rule, active = well fitted curve in the direction sought with a large enough effect in the repeat runs; inconclusive = weak or mixed curves; inactive = no such curve, though single readings can be large; an effect the other way counts as inactive or inconclusive.

Test [1] is described as follows: qHTS assay to identify small molecule phospholipidosis (PLD) inducers (AID 1259344; active = well fitted curve in the direction sought with a large enough effect; an effect the other way counts as inactive or inconclusive). In short, it runs like this:
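HepG2 cells on collagen I, attached 4 h at 37 C, were co-treated with compound and LipidTOX Red dye for 24 h at 37 C, then fixed with paraformaldehyde plus Hoechst 33342 and imaged by high-content microscopy for phospholipid accumulation.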
(Quantitative high-throughput screening tests each substance at several concentrations.)

Test [2] in a line: qHTS assay to identify small molecule HDAC inhibitors - cell viability counter screen (AID 1259365). Also: series mostly up to about 92 µM; nearly all actives have a fitted effect of over 50% in size. In short, it runs like this:
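Counter screen in wild-type HCT-116 cells: compounds dissolved in DMSO are pin-transferred onto overnight-plated cells and left 2hr at 37C. ATP-based CellTiter-Glo luminescence then measures viable cells.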

A short description of test [3]: qHTS assay to identify small molecule agonists of the sonic hedgehog signaling (Shh) pathway - cell viability counter screen (AID 1259366). Also: nearly all actives have a fitted effect of over 50% in size. Also: potency is read from the fitted curve at half-maximal effect. In a few lines: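 Cells are plated at 2,000 per well and left 4hr at 37C, 5% CO2 before compound addition. After 23hr of treatment, CellTiter-Fluor reagent is added for 1hr at 37C and fluorescence is measured.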
Test [4] in a line: qHTS assay to identify small molecule antagonists of the sonic hedgehog signaling (Shh) pathway - cell viability counter screen (AID 1259367). Also: nearly all actives have a fitted effect of over 55% in size. Also: potency is read from the fitted curve at half-maximal effect. In a few lines:
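NIH/3T3-derived Gli1-Luc reporter cells (2,000 per well) rested 4 hr at 37 C, then received DMSO compounds plus conditioned medium. After 23 hr of treatment, CellTiter-Fluor was added for 1 hr at 37C and fluorescence read.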

The nature of test [5]: qHTS assay to identify small molecule agonists of the sonic hedgehog signaling (Shh) pathway (AID 1259368; calls by dose curve;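 also: NIH/3T3-derived 3T3Gli1-Luc cells carrying a stable Gli1-driven firefly luciferase reporter; series mostly up to about 92 µM; nearly all actives have a fitted effect of over 15% in size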). In a few lines: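 A Gli1 transcriptional response element controlled firefly luciferase in 3T3Gli1-Luc cells. Compounds and a positive control were added 4 hr after plating, and cells were incubated a further 24 hr at 37 C before luminescence detection.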
The nature of test [6]: qHTS assay to identify small molecule antagonists of the sonic hedgehog signaling (Shh) pathway (AID 1259369; calls by dose curve; also: nearly all actives have a fitted effect of over 45% in size; also: potency is read from the fitted curve at half-maximal effect). In a few lines:
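For antagonist detection, the reporter line received test compounds together with conditioned medium, incubated 24hr at 37 C, 5% CO2, then luminescence was recorded following 30min room-temperature luciferase reagent incubation.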

The nature of test [7]: qHTS assay to identify small molecule agonists of the androgen receptor (AR) signaling pathway in the presence of an antagonist - cell viability counter screen (AID 1259379). Also: nearly all actives have a fitted effect of over 25% in size. Also: potency is read from the fitted curve at half-maximal effect. In short, it runs like this:
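Seed MDA-kb2 at 3,000 cells/well; incubate 5 hr, 37C, 0% CO2. Add nilutamide to 3.0uM final, then pin compounds at 15 concentrations. Incubate 16 hr. Add CellTiter-Fluor at 15 hr, read fluorescence after 1 hr.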

The nature of test [8]: qHTS assay to identify small molecule agonists of the estrogen receptor beta (ER-beta) signaling pathway - cell viability counter screen (AID 1259380). Also: nearly all actives have a fitted effect of over 30% in size. Also: potency is read from the fitted curve at half-maximal effect. In a few lines: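 CellTiter-Glo read, 30 min RT, same wells as bla assay; cells ER-beta-UAS-bla HEK293T; 16 hr compound, 37C; medium 2% charcoal-stripped FBS.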
Test [9] is described as follows: qHTS assay to identify small molecule antagonists of the estrogen receptor beta (ER-beta) signaling pathway - cell viability counter screen (AID 1259382). Also: nearly all actives have a fitted effect of over 55% in size. Also: potency is read from the fitted curve at half-maximal effect. In short, it runs like this: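 In this multiplexed counter screen, cells were seeded at 2,000 per well in medium with 2% charcoal-stripped FBS and incubated 6 hr before compound and 1nM final E2 were added. Sixteen hours later, ATP-based luminescence reported viability.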

A short description of test [10]: qHTS assay to identify small molecule agonists of the estrogen receptor alpha (ER-alpha) signaling pathway in the presence of an antagonist - cell viability counter screen (AID 1259386).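 Also: cells exposed to compounds for 22 h at 37 °C before the viability read; nearly all actives have a fitted effect of over 30% in size.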 Also: potency is read from the fitted curve at half-maximal effect. In short, it runs like this:
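Viability counter screen using VM7Luc4E2 (full-length ER-alpha, four ERE-luciferase). The cells were treated with compounds alongside ICI-182,780 10.0nM for 22hr, and live-cell protease fluorescence was quantified with CellTiter-Fluor.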

Test [11] has as its target Progesterone receptor (Homo sapiens) (UniProt P06401). In words: qHTS assay to identify small molecule agonists of the progesterone receptor (PR) signaling pathway (AID 1346784; calls by dose curve; also: nearly all actives have a fitted effect of over 30% in size). In short, it runs like this: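 Cells (PR-UAS-bla HEK 293T, GripTite) were plated in assay medium containing 2% charcoal-stripped FBS and incubated 6 hr. Test compounds in DMSO were added for 16 hr at 37C. FRET substrate was then loaded for 2 hr at room temperature before fluorescence reading.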

A short description of test [12]: qHTS assay to identify small molecule HDAC inhibitors (AID 1259364).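 Also: wild-type HCT-116 cells with endogenous class I/II HDAC activity; top concentration of the series differs between compounds; nearly all actives have a fitted effect of over 45% in size.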 In short, it runs like this:
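Read-out: luminescence of HDAC-Glo I/II reagent, 30 min RT, reflecting class I/II deacetylase activity in whole HCT-116 cells pre-exposed 2 h to DMSO-dissolved compounds.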

For test [13], the target named is Estrogen receptor beta (Homo sapiens) (UniProt Q92731). In words: qHTS assay to identify small molecule agonists of the estrogen receptor beta (ER-beta) signaling pathway (AID 1259377; active = well fitted activation curve with a large enough effect in the signal ratio in the repeat runs, not every such curve was filed as active; the % refers to the signal ratio). In a few lines:
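Agonist mode cell assay in GripTite HEK293T cells expressing an ER-beta fusion that drives beta-lactamase from an Upstream Activator Sequence; 16 hr compound exposure at 37C, then 2 h LiveBLAzer B/G FRET substrate at room temperature, fluorescence read-out.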

The target is the same in test [14]. In words: qHTS assay to identify small molecule antagonists of the estrogen receptor beta (ER-beta) signaling pathway (AID 1259378; active = well fitted inhibition curve with a large enough effect in the signal ratio in the repeat runs, not every such curve was filed as active; the % refers to the signal ratio). In short, it runs like this: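 ER-beta-UAS-bla HEK293T (GripTite) cells in 2% charcoal-stripped FBS medium were preincubated 6 hr at 37C, dosed with compound, then stimulated with 1 nM E2 (final) for 16 hr; beta-lactamase reporter read by B/G FRET fluorescence after 2 hr substrate loading.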

The nature of test [15]: qHTS assay to identify small molecule agonists or antagonists of the thyroid stimulating hormone receptor (TSHR) signaling pathway - wild type cell line counter screen (AID 1259384; calls by dose curve). In a few lines:
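Wild-type HEK293 cells were plated 18 h at 37 C/5% CO2, pin-dosed with compound plus Ro20-1724 medium, held 30 min at room temperature, then given cAMP-d2 and anti-cAMP-cryptate; fluorescence was read after 1 h. Fifteen concentrations, triplicate.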

Test [16] has as its target Thyrotropin receptor (Homo sapiens) (UniProt P16473). In words: qHTS assay to identify small molecule antagonists of the thyroid stimulating hormone receptor (TSHR) signaling pathway (AID 1259385; calls by dose curve; also: nearly all actives have a fitted effect of over 20% in size; also: potency is read from the fitted curve at half-maximal effect). In short, it runs like this: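 TSHR-HEK293 cells were plated and held 18 h at 37C/5% CO2, then given compound plus Ro20-1724 and stimulated with TSH at 1.5 ng/mL final. After 30 min at room temperature, cAMP was detected with cAMP-d2/anti-cAMP-cryptate (1 h) by fluorescence.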

Test [17] addresses Androgen receptor (Homo sapiens) (UniProt P10275). In words: qHTS assay to identify small molecule agonists of the androgen receptor (AR) signaling pathway in the presence of an antagonist (AID 1259381; calls by dose curve; also: nearly all actives have a fitted effect of over 15% in size). In short, it runs like this:
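Test compounds at 15 concentrations were incubated for 16hr with MDA-kb2 reporter cells in presence of 3.0uM nilutamide (final). Signal: ONE-Glo luciferase luminescence.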

Thyrotropin receptor (Homo sapiens), sequence (P16473 whole entry, looked up): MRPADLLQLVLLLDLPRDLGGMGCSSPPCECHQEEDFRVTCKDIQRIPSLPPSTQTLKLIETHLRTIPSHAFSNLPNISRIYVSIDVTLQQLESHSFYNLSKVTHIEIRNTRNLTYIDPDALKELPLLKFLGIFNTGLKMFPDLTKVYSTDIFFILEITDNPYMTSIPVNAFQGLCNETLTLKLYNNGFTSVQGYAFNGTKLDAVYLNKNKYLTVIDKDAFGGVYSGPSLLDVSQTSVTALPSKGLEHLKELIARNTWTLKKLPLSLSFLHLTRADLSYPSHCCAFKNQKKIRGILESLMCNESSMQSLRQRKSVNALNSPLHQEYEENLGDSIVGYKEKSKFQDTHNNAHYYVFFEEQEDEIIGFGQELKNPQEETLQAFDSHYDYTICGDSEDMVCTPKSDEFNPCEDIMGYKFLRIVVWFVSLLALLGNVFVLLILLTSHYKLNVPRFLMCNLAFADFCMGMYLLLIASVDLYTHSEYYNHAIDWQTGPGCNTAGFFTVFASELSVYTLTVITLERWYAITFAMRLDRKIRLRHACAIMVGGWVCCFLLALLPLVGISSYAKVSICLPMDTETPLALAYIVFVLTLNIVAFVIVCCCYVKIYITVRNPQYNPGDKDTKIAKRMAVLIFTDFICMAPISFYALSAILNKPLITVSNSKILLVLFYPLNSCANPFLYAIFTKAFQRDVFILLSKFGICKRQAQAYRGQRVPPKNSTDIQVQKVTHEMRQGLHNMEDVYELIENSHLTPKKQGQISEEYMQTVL
Estrogen receptor beta (Homo sapiens), sequence (Q92731 whole entry, looked up, the tested form may be a part): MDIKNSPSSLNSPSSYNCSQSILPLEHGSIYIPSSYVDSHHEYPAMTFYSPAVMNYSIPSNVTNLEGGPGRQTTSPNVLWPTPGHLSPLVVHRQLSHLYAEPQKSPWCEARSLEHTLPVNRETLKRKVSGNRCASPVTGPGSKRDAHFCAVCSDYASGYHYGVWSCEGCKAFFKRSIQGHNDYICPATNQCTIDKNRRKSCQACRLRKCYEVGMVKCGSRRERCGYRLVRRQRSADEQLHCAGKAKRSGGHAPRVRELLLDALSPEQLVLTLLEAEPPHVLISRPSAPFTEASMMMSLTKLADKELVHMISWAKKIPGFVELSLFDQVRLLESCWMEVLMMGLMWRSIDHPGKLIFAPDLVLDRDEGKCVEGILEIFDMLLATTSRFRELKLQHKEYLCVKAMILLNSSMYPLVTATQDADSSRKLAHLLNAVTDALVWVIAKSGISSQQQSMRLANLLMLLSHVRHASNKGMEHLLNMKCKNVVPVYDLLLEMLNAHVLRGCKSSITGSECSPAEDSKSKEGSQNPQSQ
Progesterone receptor (Homo sapiens), sequence (P06401 whole entry, looked up): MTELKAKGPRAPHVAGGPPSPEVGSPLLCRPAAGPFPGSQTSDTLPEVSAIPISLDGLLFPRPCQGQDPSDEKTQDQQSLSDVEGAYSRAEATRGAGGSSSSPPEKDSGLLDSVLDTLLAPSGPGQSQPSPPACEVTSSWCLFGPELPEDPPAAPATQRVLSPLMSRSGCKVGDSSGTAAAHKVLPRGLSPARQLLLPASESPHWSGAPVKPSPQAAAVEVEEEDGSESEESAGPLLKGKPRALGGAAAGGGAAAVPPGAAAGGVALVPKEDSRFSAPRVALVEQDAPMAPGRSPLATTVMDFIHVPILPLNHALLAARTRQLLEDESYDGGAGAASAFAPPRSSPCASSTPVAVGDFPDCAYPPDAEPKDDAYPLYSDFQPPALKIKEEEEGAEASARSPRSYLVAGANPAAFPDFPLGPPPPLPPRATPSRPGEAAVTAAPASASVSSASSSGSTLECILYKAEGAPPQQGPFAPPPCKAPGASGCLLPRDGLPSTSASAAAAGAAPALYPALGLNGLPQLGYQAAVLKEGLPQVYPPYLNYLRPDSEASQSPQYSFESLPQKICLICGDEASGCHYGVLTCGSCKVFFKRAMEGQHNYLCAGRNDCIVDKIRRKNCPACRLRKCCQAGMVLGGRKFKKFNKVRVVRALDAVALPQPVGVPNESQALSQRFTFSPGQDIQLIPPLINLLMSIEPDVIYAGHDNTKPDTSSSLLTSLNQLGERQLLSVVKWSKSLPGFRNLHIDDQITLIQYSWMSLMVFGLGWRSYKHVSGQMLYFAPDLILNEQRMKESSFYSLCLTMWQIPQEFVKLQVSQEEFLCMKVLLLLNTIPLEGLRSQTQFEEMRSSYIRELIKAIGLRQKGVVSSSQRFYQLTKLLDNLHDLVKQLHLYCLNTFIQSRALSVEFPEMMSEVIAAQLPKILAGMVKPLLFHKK
Androgen receptor (Homo sapiens), sequence (P10275 whole entry, looked up): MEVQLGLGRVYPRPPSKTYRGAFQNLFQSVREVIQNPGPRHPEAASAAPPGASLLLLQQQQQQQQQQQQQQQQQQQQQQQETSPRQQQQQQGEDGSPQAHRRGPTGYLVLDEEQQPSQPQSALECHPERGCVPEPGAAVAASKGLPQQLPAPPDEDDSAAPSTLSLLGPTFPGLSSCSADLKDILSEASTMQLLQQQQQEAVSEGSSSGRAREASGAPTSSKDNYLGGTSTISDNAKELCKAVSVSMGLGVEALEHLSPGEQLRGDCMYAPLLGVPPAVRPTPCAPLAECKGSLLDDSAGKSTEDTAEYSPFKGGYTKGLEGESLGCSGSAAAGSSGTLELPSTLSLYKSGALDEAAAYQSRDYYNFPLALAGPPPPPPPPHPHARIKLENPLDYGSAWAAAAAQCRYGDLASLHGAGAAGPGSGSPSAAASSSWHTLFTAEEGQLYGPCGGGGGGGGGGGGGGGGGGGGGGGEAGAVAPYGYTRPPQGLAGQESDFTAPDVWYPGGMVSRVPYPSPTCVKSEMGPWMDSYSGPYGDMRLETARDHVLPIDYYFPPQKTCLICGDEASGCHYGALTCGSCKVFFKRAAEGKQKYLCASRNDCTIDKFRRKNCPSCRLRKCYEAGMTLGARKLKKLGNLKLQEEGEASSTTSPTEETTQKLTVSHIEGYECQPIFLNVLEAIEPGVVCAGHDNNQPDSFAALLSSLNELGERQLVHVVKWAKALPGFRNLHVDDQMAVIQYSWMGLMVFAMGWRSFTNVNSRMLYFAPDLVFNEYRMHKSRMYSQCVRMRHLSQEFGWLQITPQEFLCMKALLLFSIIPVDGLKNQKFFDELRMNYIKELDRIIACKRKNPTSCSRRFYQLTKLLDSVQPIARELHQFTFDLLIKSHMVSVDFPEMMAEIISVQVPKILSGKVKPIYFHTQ

Consider `CC[C@H]1CN2CCc3cc(OC)c(OC)cc3[C@@H]2C[C@@H]1C[C@H]1NCCc2cc(OC)c(OC)cc21`, for which the Potency entry in test [1], in test [2], in test [5], in test [8], in test [9] and in [11] was “inactive” throughout. For the same molecule, the Potency is 0.274 µM (active) in test [3]; 487 nM (active) and 2.37 µM (active) in test [4]; 8.7 nM (active) and 2.7 nM (active) in test [6]; 194 nM (active) in test [7]; 38.7 µM (active) in test [10].

With `CCCCCCC(O)CCCCCCCCCCC(=O)O` (centres undefined), the Potency entry in test [12], in test [2], in test [3], in test [4], in test [5] and in test [14] was “inactive” in each case. For the same molecule, the Potency result in [7], in test [15], in test [16], in test [10] and in [11] was “inactive” in each case. For the same molecule, the Potency in test [6] is 27.4 µM (active); in test [8] it was “inactive and 48.6 µM (active)”; in test [9], “inactive and 30.6 µM (active)”. Besides, the outcome in test [13] was inactive.

With `NC12CC3CC(CC(C3)C1)C2`, the Potency result in test [1], in test [12], in [2], in [3], in [4] and in test [5] was “inactive” in each case. The Potency entry in test [7], in [8], in test [9], in test [10] and in test [11] was “inactive” throughout.

Turning to `CC(C)(C)NC(=O)[C@@H]1CN(Cc2cccnc2)CCN1C[C@@H](O)C[C@@H](Cc1ccccc1)C(=O)N[C@H]1c2ccccc2C[C@H]1O`, the Potency entry in test [1], in [12], in test [2], in test [5], in test [6] and in test [8] was “inactive” throughout. Also, the Potency entry in [9], in test [10] and in [11] was “inactive” throughout.

On to `Cc1occc(=O)c1OC(=O)C(C)C`, for which the Potency entry in test [12], in test [2], in test [3], in [4], in test [5] and in test [6] was “inactive” throughout. Moreover, the Potency result in test [7], in test [8], in [9], in test [15], in [16] and in [10] was “inactive” throughout. The Potency entry in [11] is “inactive”. The molecule was called inactive in test [13].

With `COC(=O)[C@H]1[C@H]2C[C@@H]3c4[nH]c5cc(OC)ccc5c4CCN3C[C@H]2C[C@@H](OC(=O)c2cc(OC)c(OC)c(OC)c2)[C@@H]1OC`, the Potency entry in test [12], in test [2], in test [4], in test [5], in [7] and in test [15] was “inactive” each time. Moreover, the Potency entry in test [16], in test [10] and in test [11] was “inactive” in each case. Besides, the Potency in [6] was 12.2 µM (active) and 15.8 µM (active) and 23.7 µM (active); in test [8] it was 8.62 µM (active) and 9.96 µM (active) and 11.9 µM (active).

Consider `CNC1(C)C2CCC(C2)C1(C)C` (centres undefined), for which the Potency entry in test [1], in [12], in [2], in test [4], in test [5] and in test [6] was “inactive” throughout. Also, the Potency entry in test [7], in test [8], in [9], in [15] and in test [11] was “inactive” throughout.

As to `CCN(CC)CCOc1ccc(/C(=C(\Cl)c2ccccc2)c2ccccc2)cc1`, the Potency entry in test [12], in test [2], in [4], in test [5], in test [17] and in test [15] was “inactive” each time. Besides, the Potency entry in test [10] was “inactive”. Further, the Potency was 17.6 µM (active) in test [6]; 44.2 µM (active) and 29.8 µM (active) in test [7]; 49.6 µM (active) and 29.8 µM (active) in [8]; 44.2 µM (active) and 29.8 µM (active) in test [9]; 29.8 µM (active) in test [16].
